Calls of active or inactive are those of the source. No rule for the calls is given here.

The target in the test is Pantothenate synthetase (Mycobacterium tuberculosis (strain ATCC 25618 / H37Rv)) (UniProt P9WIL5). Description: Recombinant Mtb pantothenate synthetase (PanC) inhibitors, coupled enzyme, confirmatory (AID 375).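 Also: 0% = full reaction with vehicle and 100% = no enzyme background.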 The conditions noted are these: coupled enzyme assay; at 10 µM, stronger effect = higher value.
Chain of Pantothenate synthetase (Mycobacterium tuberculosis (strain ATCC 25618 / H37Rv)) (P9WIL5 whole entry, looked up): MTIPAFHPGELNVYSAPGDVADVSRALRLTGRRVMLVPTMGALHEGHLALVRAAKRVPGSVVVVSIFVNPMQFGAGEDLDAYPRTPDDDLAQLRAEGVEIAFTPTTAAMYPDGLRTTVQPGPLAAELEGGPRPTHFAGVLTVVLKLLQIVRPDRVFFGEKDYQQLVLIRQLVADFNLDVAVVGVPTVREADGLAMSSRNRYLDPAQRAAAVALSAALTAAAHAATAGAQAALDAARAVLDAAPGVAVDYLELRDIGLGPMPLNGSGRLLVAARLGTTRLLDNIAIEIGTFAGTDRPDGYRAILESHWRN
As to `CCc1nnc(NC(=O)c2ccc(-c3cccc(C(F)(F)F)c3)o2)s1`, the inhibition was 0% (inactive).

`Cn1nc(C(=O)N2CCOCC2)c2ccccc2c1=O`: the inhibition was 0% (inactive).

Regarding `NS(=O)(=O)c1ccc(CCNC(=O)CCC2COc3ccccc3O2)cc1` (stereo not given), the inhibition was 0% (inactive).

For the compound `Cc1cccc(-n2c(=O)cc(N3CCN(c4ccc(F)cc4)CC3)[nH]c2=O)c1`, the inhibition is 0% (inactive).

For `Cc1ccc(-n2nc(C)c3cc(C(=O)O)sc32)cc1`, the inhibition was 0% (inactive).

Turning to `COCc1cc(C)nc(SCC(=O)Nc2cccc(C)c2C)c1C#N`, the inhibition is 5% (inactive).

With `COc1ccc(-c2coc3cc(O)cc(O)c3c2=O)cc1`, the inhibition was 5% (inactive).

On to `Cc1ccnc(SCCn2c(N3CCCCC3)nc3c2c(=O)n(C)c(=O)n3C)n1`, for which the inhibition was 0% (inactive).

With `COc1ccccc1OCCCn1c(=O)oc2ccccc21`, the inhibition is 0% (inactive).

In the case of `C/C(Nc1cccc(F)c1)=C(/C#N)C(N)=O`, the inhibition was 3% (inactive).

For the compound `CCOC(=O)CN1CC23C=CC(O2)C(C(=O)NCc2ccc(F)cc2)C3C1=O` (stereo not given), the inhibition was 0% (inactive).

In the case of `Cc1nc2ccccc2c2oc(C(=O)N3CCN(C(=O)c4ccco4)CC3)cc12`, the inhibition is 0% (inactive).

With `Cc1ccc(-c2cc(C(=O)O)n[nH]2)o1`, the inhibition was 0% (inactive).

`C=CCn1c(=O)[nH]c2cc(C(=O)N3CCN(c4cc(C)ccc4C)CC3)ccc2c1=O`: the inhibition was 4% (inactive).

Consider `Cn1c(=O)c2c(nc(Oc3ccc4c(c3)OCO4)n2Cc2ccc(F)cc2)n(C)c1=O`, for which the inhibition was 0% (inactive).

For `CCc1ccc(CNCc2cccnc2)cc1`, the inhibition is 0% (inactive).

For `c1ccc(CC2CCN(Cc3nc(-c4ccccc4)no3)CC2)cc1`, the inhibition is 3% (inactive).

Turning to `O=C(Nc1ccccc1)c1cccc(N2CCCC2=O)c1`, the inhibition is 6% (inactive).

Regarding `CN(Cc1cccs1)CC(O)COCc1ccco1` (stereo not given), the inhibition is 0% (inactive).

Consider `CCOC(=O)Nc1c(C(=O)OC)[nH]c2cccc(OC)c12`, for which the inhibition is 0% (inactive).

As to `Cn1c(=O)oc2cc(S(=O)(=O)N3CCCC(C(=O)NCC4COc5ccccc5O4)C3)ccc21` (stereo not given), the inhibition was 0% (inactive).

Regarding `COCCOC(=O)C1=C(C)NC(C)=C(C(=O)OC(C)C)C1c1cccc([N+](=O)[O-])c1` (stereo not given), the inhibition was 0% (inactive).

Regarding `O=S(=O)(c1ccc2c(c1)OCCO2)N(Cc1ccc(F)cc1)Cc1nnc(-c2cccs2)o1`, the inhibition was 5% (inactive).

With `CCOC(=O)c1c(N)c(C#N)nn1-c1ccccc1C(=O)OC`, the inhibition was 0% (inactive).

`CCC(=O)N1CCc2cc(OC)c(OC)cc2C1COc1ccc(C(=O)OC)cc1` (stereo not given): the inhibition was 9% (inactive).

For `Cc1ccc(C)c2[nH]c(=O)c(CCNC(=O)c3ccc(S(=O)(=O)N(C)C)cc3)cc12`, the inhibition is 0% (inactive).

As to `O=C(OCC(=O)c1cccs1)C1=COCCO1`, the inhibition is 0% (inactive).

For the compound `CCOC(=O)Nc1cc(OCC)c(NC(=O)C2CC2)cc1OCC`, the inhibition was 0% (inactive).

As to `Cc1cc2ncn(C(=O)c3c(-c4ccccc4)noc3C)c2cc1C`, the inhibition was 5% (inactive).

On to `CC1=C(C)[N+](=O)C2CCCCC2N1[O-]` (stereo not given), for which the inhibition was 3% (inactive).

For the compound `CCOc1ccc2nc(NC(=O)CSc3nc4ccccc4c(=O)n3Cc3ccco3)sc2c1`, the inhibition is 0% (inactive).

For `Cc1cccc(Nc2ncc3c(n2)CC(c2ccco2)CC3=O)c1` (stereo not given), the inhibition is 1% (inactive).

With `COc1ccc(CCNc2oc(Cc3cccc4ccccc34)nc2C#N)cc1OC`, the inhibition is 5% (inactive).

Regarding `Cc1[nH]nc2c1C1(CCN(C(=O)c3ccccc3)CC1)C(C#N)=C(N)O2`, the inhibition was 0% (inactive).

Turning to `Cc1nnc(N2C(=O)c3oc4ccccc4c(=O)c3C2c2ccco2)s1` (stereo not given), the inhibition is 2% (inactive).

Turning to `COc1cc(NC(=O)CSCc2cnn(-c3ccccc3)c2-n2cccc2)cc(OC)c1`, the inhibition is 6% (inactive).

As for `CCOC(=O)n1c(SCC(=O)N(CC)CC)nc2ccccc21`, the inhibition was 0% (inactive).

As to `O=C(CCN1C(=O)COc2ccccc21)NCCN1CCN(c2cccc(Cl)c2)CC1`, the inhibition is 0% (inactive).

In the case of `N/C(=N/O)c1nc(N2CCCCC2)nc(N2CCCCC2)n1`, the inhibition is 0% (inactive).

For `O=C(NCC(=O)N1CCC(N2CCCCC2)CC1)C1CCCCC1`, the inhibition is 3% (inactive).

The term inhibition denotes the change of the read-out against control, counted positive when it falls.

For the origin of these results see PubChem BioAssay.
